Data as given in the supplement of paper PMC3342239.
Where a name gives a salt, the structure may show the parent alone.

Test system: Saccharomyces cerevisiae
Experiment: fraction of cells in G1 phase (DNA content, flow cytometry); higher = more cells with unreplicated DNA (G1 delay)
Conditions: temperature: 30 C; YPD; BY4741 PDR5+ SNQ2+; drug added to: actively dividing cells; 4.33 h
In short: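 Overnight cultures of sensitized JTY2953 were diluted 1∶200 into drug at a final 20 µg/ml and fixed after 6–7 h, and further runs treated dividing JTY2953 or BY4741, fixing them 6 h and 4.33 h later respectively. All growth used YPD at 30°C with S. cerevisiae and library drugs. After ethanol fixation and SYTOX Green staining, flow cytometry recorded 10,000 events. The G1 fraction equals the Dean-Jett-Fox G1 peak area over the G1 plus G2/M areas.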

Question: Which “fraction of cells in G1 phase” value does the source give for `CN(C)CCCN1c2ccccc2Sc2ccc(Cl)cc21` [Chlorpromazine HCl] (62.7212 µM) here?
Answer: 0.373

Question: Which “fraction of cells in G1 phase” value does the source give for `CC[C@@]1(O)C[C@H](O[C@H]2C[C@H](N(C)C)[C@H](O[C@H]3C[C@H](O)[C@H](O[C@H]4CCC(=O)[C@H](C)O4)[C@H](C)O3)[C@H](C)O2)c2c(cc3c(c2O)C(=O)c2c(O)cccc2C3=O)[C@H]1C(=O)OC` [Aclarubicin] (24.6339 µM) here?
Answer: 0.431

Question: Which “fraction of cells in G1 phase” value does the source give for `CC1CCc2c(N3CCC(O)CC3)c(F)cc3c(=O)c(C(=O)O)cn1c23` (stereo unspecified) [Nadifloxacin] (55.4956 µM) here?
Answer: 0.43

Question: With `CNCCC(Oc1ccc(C(F)(F)F)cc1)c1ccccc1` (stereo unspecified) [Fluoxetine HCl] (64.655 µM) as the compound, how does the “fraction of cells in G1 phase” value read?
Answer: 0.43

Same assay, conditions: temperature: 30 C; YPD; JTY2953 pdr5 snq2 (sensitized); drug added to: actively dividing cells; 6 h

Question: `COC(=O)C1=C(C)NC(C)=C(C(=O)OCC(C)C)C1c1ccccc1[N+](=O)[O-]` (stereo unspecified) [Nisoldipine] (51.4901 µM) was tested. Which “fraction of cells in G1 phase” value did it give?
Answer: 0.587

Question: How did the “fraction of cells in G1 phase” value turn out when `CCN(CC)C(=S)SSC(=S)N(CC)CC` [Disulfiram] (67.4445 µM) was run?
Answer: 0.466

Question: `CC(C)(C)c1ccc(C(O)CCCN2CCC(C(O)(c3ccccc3)c3ccccc3)CC2)cc1` (stereo unspecified) [Terfenadine] (42.4008 µM) was tested. Which “fraction of cells in G1 phase” value did it give?
Answer: 0.324

Question: For `CCN(CC)CCOc1ccc(C(=C(Cl)c2ccccc2)c2ccccc2)cc1` [Clomiphene citrate] (49.2645 µM), which “fraction of cells in G1 phase” value is on record?
Answer: 0.388

Question: Which “fraction of cells in G1 phase” value does the source give for `C=C1/C(=C\C=C2/CCC[C@]3(C)[C@@H]([C@H](C)/C=C/[C@@H](O)C4CC4)CC[C@@H]23)C[C@@H](O)C[C@@H]1O` [Calcipotriene] (48.471 µM) here?
Answer: 0.375

Question: For `CCOC(=O)N1CCC(=C2c3ccc(Cl)cc3CCc3cccnc32)CC1` [Loratadine] (52.2338 µM), which “fraction of cells in G1 phase” value is on record?
Answer: 0.448

Question: For `C[C@H](CS)C(=O)N1CCC[C@H]1C(=O)O` [Captopril] (92.0434 µM), which “fraction of cells in G1 phase” value is on record?
Answer: 0.436
